The test has as its system K562 SF3B1 K700E vs K562 SF3B1 WT. As to the kind of experiment: surviving fraction ratio K562 SF3B1 K700E / K562 SF3B1 WT (each relative to DMSO); higher = less selective killing of SF3B1 K700E cells. Conditions: 5 days. The procedure, abridged:
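In 384-well plates holding 250 cells per well, isogenic K562 cells bearing an engineered mutant allele and matched wild-type cells received compounds from an in-house 80-compound library 24 h after seeding. Doses were 0.5, 1, 5, 10, 50, 100, 500 and 1,000 nM, with 5 d of continuous culture. Surviving fractions were taken from CellTiter-Glo readings and normalised to DMSO. The value reported is the mutant-over-wild-type ratio of these fractions.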

Where a name gives a salt, the structure may show the parent alone.

`CCCCCCCCCCCCCCCC(=O)Nc1ccn([C@@H]2O[C@H](CO)[C@@H](O)[C@@H]2C#N)c(=O)n1` [sapacitabine]: the “surviving fraction ratio K562 SF3B1 K700E / K562 SF3B1 WT” value runs as follows: (1nM) 0.911; (10nM) 1.11; (100nM) 0.745; (1000nM) 1.78.
For the compound `Cc1ccc(-c2cc(C(F)(F)F)nn2-c2ccc(S(N)(=O)=O)cc2)cc1` [celecoxib], the “surviving fraction ratio K562 SF3B1 K700E / K562 SF3B1 WT” value runs as follows: (0.5nM) 0.751; (1nM) 0.819; (5nM) 0.804; (10nM) 0.813; (50nM) 0.673; (100nM) 0.736. Besides, the “surviving fraction ratio K562 SF3B1 K700E / K562 SF3B1 WT” value is 0.79 (500nM) and 0.698 (1000nM).
On to `CS(=O)(=O)CCNCc1ccc(-c2ccc3ncnc(Nc4ccc(OCc5cccc(F)c5)c(Cl)c4)c3c2)o1` [lapatinib], for which the “surviving fraction ratio K562 SF3B1 K700E / K562 SF3B1 WT” value by setting is: (0.5nM) 0.726; (1nM) 0.755; (5nM) 0.828; (10nM) 0.669; (50nM) 0.99; (100nM) 0.906. Further, the “surviving fraction ratio K562 SF3B1 K700E / K562 SF3B1 WT” value amounted to 0.898 (500nM) and 0.665 (1000nM).
Turning to `COc1cc2nccc(Oc3ccc(NC(=O)C4(C(=O)Nc5ccc(F)cc5)CC4)cc3)c2cc1OC` [Cabozantinib], the “surviving fraction ratio K562 SF3B1 K700E / K562 SF3B1 WT” value turned out to be 0.718 (0.5nM); 0.805 (1nM); 0.831 (5nM); 0.71 (10nM); 0.733 (50nM); 0.704 (100nM). In addition, the “surviving fraction ratio K562 SF3B1 K700E / K562 SF3B1 WT” value is, setting by setting: (500nM) 0.503; (1000nM) 0.686.
On to `Nc1ccn([C@@H]2O[C@H](CO)[C@@H](O)C2(F)F)c(=O)n1` [gemcitabine.HCl], for which the “surviving fraction ratio K562 SF3B1 K700E / K562 SF3B1 WT” value (0.5nM) is 0.839; the “surviving fraction ratio K562 SF3B1 K700E / K562 SF3B1 WT” value (1nM) was 0.772; the “surviving fraction ratio K562 SF3B1 K700E / K562 SF3B1 WT” value (5nM) amounted to 0.465; the “surviving fraction ratio K562 SF3B1 K700E / K562 SF3B1 WT” value (10nM) turned out to be 0.491; the “surviving fraction ratio K562 SF3B1 K700E / K562 SF3B1 WT” value (50nM) is 0.901; the “surviving fraction ratio K562 SF3B1 K700E / K562 SF3B1 WT” value (100nM) amounted to 1.16. For the same compound, the “surviving fraction ratio K562 SF3B1 K700E / K562 SF3B1 WT” value stood at 1.1 (500nM) and 1.16 (1000nM).
Consider `CN1CC[C@H](c2c(O)cc(O)c3c(=O)cc(-c4ccccc4Cl)oc23)[C@H](O)C1` [Flavopiridol], for which the “surviving fraction ratio K562 SF3B1 K700E / K562 SF3B1 WT” value turned out to be 0.8 (0.5nM); 0.83 (1nM); 0.793 (5nM); 0.847 (10nM); 0.916 (50nM); 0.929 (100nM). Moreover, the “surviving fraction ratio K562 SF3B1 K700E / K562 SF3B1 WT” value (500nM) amounted to 1.89 and the “surviving fraction ratio K562 SF3B1 K700E / K562 SF3B1 WT” value (1000nM) amounted to 2.25.
As to `COc1ccc(-c2cc3c(C)nc(N)nc3n([C@H]3CC[C@H](OCCO)CC3)c2=O)cn1`, the “surviving fraction ratio K562 SF3B1 K700E / K562 SF3B1 WT” value is, setting by setting: (0.5nM) 1.06; (1nM) 1.14; (5nM) 0.92; (10nM) 1; (50nM) 0.958; (100nM) 0.868. The “surviving fraction ratio K562 SF3B1 K700E / K562 SF3B1 WT” value (500nM) came to 1.37 and the “surviving fraction ratio K562 SF3B1 K700E / K562 SF3B1 WT” value (1000nM) worked out at 1.58.

The values above are taken from the supplement of paper PMC10412459.
